This is a sample that favours compounds with a hit; in the whole collection about 3.7% have one here.
CHT allo act – allosteric activators of human choline transporter CHT. Q9GZV3. B-score at 10 µM. 310,000 compounds, 0.49% hits. CHT-expressing cells, membrane potential dye, choline EC20; stronger effect = higher value; LV-AA mutant CHT in HEK293 cells;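 active = initial fluorescence not abnormally high and integrated response B-score, plate-corrected, over 3 SD above library mean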
TMEM16A act – activates or potentiates the mouse TMEM16A chloride channel; HEK293 TMEM16A/YFP-H148Q/I152L, iodide quench fluorescence; stronger effect = lower value; AID 623877; Q8BHY3; 340,000 compounds, 0.3% hits; B-score at 10 µM;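 active = fluorescence-ratio B-score plate-corrected deviation score at least 3 library SD below zero, with starting fluorescence score within 5 deviations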;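 note: channel opened by trigger with iodide after compound preincubation; score built on the fluorescence ratio of max minus min over baseline; more negative score means more quench and so TMEM16A activation or potentiation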
GPR7 antag – antagonists of human GPR7 (neuropeptides B/W receptor 1). P48145. GPR7-expressing cells, fluorescence antagonist assay. inhibition, % at 4.4 µM. 290,000 compounds, 1.1% hits. AID 1861; in the data active = inhibition above about 16%, passing the limit was not always enough;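 note: cells stimulated with the agonist NPW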
Target sequence (P48145 whole entry, looked up): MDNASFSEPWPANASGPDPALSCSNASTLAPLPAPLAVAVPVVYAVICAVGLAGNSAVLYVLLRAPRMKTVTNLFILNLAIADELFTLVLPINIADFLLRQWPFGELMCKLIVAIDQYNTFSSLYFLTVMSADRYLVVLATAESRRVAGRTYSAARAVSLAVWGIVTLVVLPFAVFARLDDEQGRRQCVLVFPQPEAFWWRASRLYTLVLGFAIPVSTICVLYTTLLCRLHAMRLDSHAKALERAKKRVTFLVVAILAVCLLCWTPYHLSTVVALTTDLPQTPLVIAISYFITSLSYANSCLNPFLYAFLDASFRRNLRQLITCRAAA
ANO1 block – blocks the mouse calcium-activated chloride channel TMEM16A; normalized B-score (activity score, 25-100; higher = stronger inhibition) at 10 µM; HEK293 TMEM16A/YFP iodide influx fluorescence, ionomycin; AID 588511; Q8BHY3; 310,000 compounds, 1.2% hits;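 active = ratio plate-corrected score three or more library SD toward inhibition, starting fluorescence score within five deviations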;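 note: score derived from kinetic fluorescence span divided by baseline fluorescence per well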
CHT inh – inhibitors of human choline transporter CHT; CHT-expressing cells, membrane potential dye, choline response; stronger effect = lower value; B-score at 10 µM; 310,000 compounds, 0.86% hits;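 active = B-score over 3 SD under the library average, and starting fluorescence ratio not unusually high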;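 note: choline stimulus applied at its EC90 after an EC20 pre-addition; B-score computed on integrated fluorescence ratio after choline addition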
Kir21 block – inhibitors of mouse Kir2.1 inward-rectifier potassium channel | HEK293-Kir2.1, FluxOR thallium flux fluorescence; stronger effect = lower value | B-score at 10 µM | 310,000 compounds, 0.85% hits | P35561;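 active = fluorescence ratio B-score at or below minus 3 SD of library scores, with starting-brightness B-score within 2 SD, cut at about -4.2 in these data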;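 note: channel flux triggered by added potassium and thallium sulfate stimulus; B-score of peak minus minimum fluorescence over baseline after thallium stimulus; more negative B-score means stronger Kir2.1 block with less thallium influx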
Hits are given with their value; i = inactive; nt = no result given.

SMILES	CHT allo act	TMEM16A act	GPR7 antag	ANO1 block	CHT inh	Kir21 block
COc1ccc(CCN(C)c2ncnc3sccc23)cc1OC	i	i	i	i	i	i
COc1ccc(Cl)cc1N1C(=O)CC(N2CCN(S(=O)(=O)c3ccccc3F)CC2)C1=O (stereo not drawn)	nt	i	nt	nt	nt	nt
CC1=CC(=O)C=C(C)C1=NOS(=O)(=O)c1ccccc1	nt	i	40	nt	nt	i
COc1cccc(OCC(=O)Nc2c3c(nn2-c2ccc(F)cc2)CS(=O)(=O)C3)c1	i	i	i	i	i	i
COc1ccc(C)cc1Nc1n[n+](-c2ccccc2)c(-c2c(Cl)cccc2Cl)s1	i	nt	i	100	i	i
CC(C)NC(=O)Cn1c(SCC(=O)NC2CCCC2)nc2ccccc21	i	i	i	i	i	i
CN1CCN(Cc2nc3ccccc3c(=O)n2Cc2nc(-c3ccc4ccccc4c3)cs2)CC1	i	i	i	i	i	i
CCOC(=O)c1oc2cc(O)cc(C)c2c(=O)c1-c1cscn1	i	i	i	i	i	i
Cc1ccccc1Nc1nc(Nc2ccccc2C)nc(SC2=NCCS2)n1	i	i	i	25	i	i
Cc1ccc(S(=O)(=O)CCC(=O)c2cccc([N+](=O)[O-])c2)cc1	i	i	i	i	i	-9.5
CC(=O)c1ccc(OCc2cc(C(=O)N3CCC(Oc4ccccc4C)CC3)no2)cc1	i	i	i	100	i	i
COc1ccc(CC(=O)Nc2ccccc2N2CCCCC2)cc1OC	i	i	i	i	i	-6.2
C/C(CC(=O)Nc1ccccn1)=N\NC(=O)c1ccncc1	i	nt	i	i	i	i
CC(C)Cn1c(SCC(=O)c2ccc(Cl)s2)nnc1-c1ccco1	i	i	i	i	i	-9.37
Cc1cccc(NC(=O)CSCC(=O)Nc2cc(Cl)ccc2N2CCN(C)CC2)c1	i	i	i	i	i	-4.6
CN(Cc1nc(-c2ccncc2)no1)S(=O)(=O)c1ccc(Cl)cc1	i	i	i	i	i	i
CN(C)S(=O)(=O)c1ccc2nc(NC(=O)c3cccnc3)sc2c1	i	i	i	i	i	i
O=S(=O)(Nc1ccc(F)cc1)N1CCCCCC1	i	i	i	i	i	i
Fc1ccc(-n2cc(CNCCc3cccnc3)c(-c3ccccc3Cl)n2)cc1	i	i	i	i	i	i
COc1cc(OC)cc(C(=O)NCC(=O)Nc2ccc(OC)c(Cl)c2)c1	i	nt	i	i	i	i
COc1ccc(S(=O)(=O)Nc2cc(C(C)C)c(O)cc2C)cc1	i	i	i	i	i	i
O=C(Cc1ccccc1)NCC(=O)OC(c1ccccc1)c1ccccc1	i	i	i	i	i	-5.4
CC(C)=CCc1c(O)cc(O)c2c1OC(c1ccc(O)cc1)CC2=O (stereo not drawn)	i	i	nt	i	i	-6.4
CCc1nc(C)cn1S(=O)(=O)c1cc(Br)c(C)cc1OC	i	i	i	i	i	-12
CCOC(=O)c1c(NC(=O)CSc2nnc(-c3c[nH]c4ccccc34)n2CCOC)sc2c1CCCC2	i	i	i	i	i	i
SMILES	CHT allo act	TMEM16A act	GPR7 antag	ANO1 block	CHT inh	Kir21 block
O=C(Nc1ccc([N+](=O)[O-])cc1)N1CCc2ccccc2C1	i	i	i	i	i	i
CC(OC(=O)CCCOc1ccccc1)C(=O)NC(N)=O (stereo not drawn)	i	i	i	i	i	i
O=[N+]([O-])c1cc([N+](=O)[O-])c2nonc2c1Nc1ccccc1O	i	i	i	100	i	i
O=C(CSc1n[nH]c(-c2ccccc2O)n1)N1CCCc2ccccc21	i	i	i	i	i	i
Cc1cccc(NC2=CC(=O)CC(C)(C)C2)c1C	i	i	i	i	i	i
Cc1ccc(NC(=O)CSc2nc3ccccc3c(=O)n2CCCN2CCCCC2)cc1C	7.3	i	i	i	i	i
Cc1ccc(C)c(S(=O)(=O)NCc2ccncc2)c1	i	i	i	i	i	i
O[C@@H](c1cc(C(F)(F)F)nc2c(C(F)(F)F)cccc12)[C@H]1CCCCN1	i	i	nt	i	i	i
Cc1ccc(Nc2c([N+](=O)[O-])ccc3nonc23)cc1C	i	i	i	i	i	i
